High-throughput results (PubChem BioAssay)
FBW7 activator: activators of human E3 ligase FBW7 | AlphaScreen FBW7–phospho-cyclin E peptide binding, activator screen | 650,000 tested, 0.13% active | normalized activity (activation), % at 26.1 µM | Q969H0 | AID 1259310; in the data active means normalized activity above about 1.9%;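 further: purified mutant Fbw7 with reduced substrate affinity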
Target sequence (Q969H0 whole entry, looked up): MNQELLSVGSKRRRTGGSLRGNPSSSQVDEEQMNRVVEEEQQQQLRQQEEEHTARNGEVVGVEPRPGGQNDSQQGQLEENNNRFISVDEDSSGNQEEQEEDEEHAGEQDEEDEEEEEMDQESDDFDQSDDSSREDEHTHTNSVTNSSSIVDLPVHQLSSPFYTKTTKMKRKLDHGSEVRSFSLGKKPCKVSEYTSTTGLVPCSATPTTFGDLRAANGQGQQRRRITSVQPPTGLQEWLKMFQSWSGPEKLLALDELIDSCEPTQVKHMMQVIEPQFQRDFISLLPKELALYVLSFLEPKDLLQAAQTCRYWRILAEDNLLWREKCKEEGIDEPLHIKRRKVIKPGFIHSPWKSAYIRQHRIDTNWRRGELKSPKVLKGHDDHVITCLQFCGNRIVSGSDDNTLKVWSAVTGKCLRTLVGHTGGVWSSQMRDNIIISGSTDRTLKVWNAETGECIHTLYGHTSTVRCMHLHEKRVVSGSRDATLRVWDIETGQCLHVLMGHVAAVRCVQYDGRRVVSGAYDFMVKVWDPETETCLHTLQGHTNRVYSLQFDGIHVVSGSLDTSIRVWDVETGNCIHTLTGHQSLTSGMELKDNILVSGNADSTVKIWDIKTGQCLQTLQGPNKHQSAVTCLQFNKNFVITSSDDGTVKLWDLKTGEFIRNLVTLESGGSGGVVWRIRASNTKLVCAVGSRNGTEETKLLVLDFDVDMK
TEAD-YAP block: TEAD-YAP interaction inhibition; AID 1259422; inhibition, % at 9.12 µM; 640,000 tested, 1.4% active; HEK-TIYL cells, TEAD-Gal4/YAP UAS-luciferase luminescence; in the data active means inhibition above about 32%;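 further: 0% = median of test compound wells and 100% = reference inhibitor wells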
MITF primary: human MITF inhibition, primary screen | O75030 | AlphaScreen MITF homodimerization, bead proximity signal | inhibition, % at 2.6 µM | 650,000 tested, 0.91% active | AID 1259374; in the data active means inhibition above about 50%;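 further: 0% = vehicle wells with protein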
GPR151 activ: activators of human GPR151 | PathHunter beta-arrestin GPR151 cells, luminescence | 650,000 tested, 1% active | activation, % at 11.2 µM | Q8TDV0; in the data active means activation above about 4.9%;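 further: 0% = median of compound wells and 100% = cells with positive control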
GPR151 conf act: confirmation of human GPR151 activators | shares compounds with GPR151 activ | GPR151 PathHunter beta-arrestin cells, luminescence, 90 min; % of EA-reagent control over plate median | activation, % at 11.2 µM | 6,700 tested, under 10 active | AID 1508609;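 active means mean percent activation across replicates above the confirmation screen cutoff of 4.91%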
GPR119 counter: GPR119 activation, counter-screen for GPR151 activators; shares compounds with GPR151 activ; GPR119 PathHunter beta-arrestin cells, luminescence, 90 min; 0 = compound-well median, 100 = enzyme-acceptor control; activation, % at 11.2 µM; 6,700 tested, 0.3% active; AID 1508611;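 active means mean percent activation in the counterscreen above 29.09%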;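 further: counterscreen on off-target GPR119 to flag nonselective hits from the GPR151 activator screen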
* hit, by the source's call; / = no result shown; ! = a repeat was not active. Sampled rows, rich in hits. Any-hit rate of the full collection: about 3.5%.

SMILES	FBW7 activator	TEAD-YAP block	MITF primary	GPR151 activ	GPR151 conf act	GPR119 counter
CCOC(=O)N1CCN(C(=O)C2CCN(Cc3cc(OC)ccc3OC)CC2)CC1	0	3	41	0	/	/
COc1ccc(CN2CCN(C(=O)c3cccc4ccccc34)CC2)cc1OC	0	-2	44	1	/	/
COC(=O)c1cc(S(=O)(=O)N2CCC(C)CC2)ccc1F	1	7	18	12*	1	-4
COc1ccc(CCN2CCC(NCc3cccc(N(C)C)c3)CC2)cc1	0	5	13	5.5*!	0	-4
COc1ccccc1OC(C)C(=O)Nc1c(C)n(C)n(-c2ccccc2)c1=O (stereo not drawn)	0	13	9	6.7*	0	0
CCC(C)NC(=O)C(Cc1ccccc1)NS(=O)(=O)c1cccs1 (stereo not drawn)	0	1	-8	-1	/	/
O=C(O)c1nn2c(c1Br)NC(c1ccccc1)CC2C(F)(F)F (stereo not drawn)	0	-4	0	7.2*	0	11
O=C(/C=C/c1ccccc1)CC(=O)C(Cl)(Cl)Cl	0	11	1	-1	/	/
O=c1oc2ccc(Br)cc2cc1-c1csc(-c2ccccc2)n1	0	5	-13	5.2*	-1	-2
Cc1ccc(-n2c(-c3ccncc3)n[nH]c2=S)cc1	0	11	-5	-1	/	/
COc1ccccc1/C=N/N=C1/NC(=O)C(CC(=O)Nc2ccc(Cl)cc2)S1 (stereo not drawn)	0	3	-2	1	/	/
O=C(NC(c1ccccn1)c1cccs1)C1CCN(C(=O)N2CCOCC2)CC1 (stereo not drawn)	1	11	22	0	/	/
CCOc1ccc(C2C(C#N)=C(N)Oc3c2c(C)nn3-c2ccccc2)cc1OC (stereo not drawn)	0	-8	19	6.4*	0	-5
O=C(CCC1(Cc2ccc3c(c2)OCO3)CCC(=O)N1)NCc1cnn(-c2ccccc2)n1 (stereo not drawn)	0	10	2	7.1*	1	6
CCCNc1nc(-c2ccc(OC)cc2)nc2c1ncn2-c1ccsc1	0	6	-2	0	/	/
O=C(O)COc1ccccc1/C=N/Nc1nc2ccccc2s1	0	-10	15	-3	/	/
CCCCCCCn1c(Cc2ccccc2)nc2ccccc21	0	-4	-1	5.8*	0	-1
CCOc1ccc(NC(=O)CSC2=C(C#N)C(c3ccco3)C(C(=O)Nc3ccccc3)=C(C)N2)cc1 (stereo not drawn)	0	21	3	5.0*	-1	-7
Cc1nn(C)c(C)c1-c1cncc(C(=O)NC2CCN(Cc3ccccc3)CC2)c1	0	2	-7	5.5*	1	-2
O=C(N/N=C/c1ccccc1O)c1ccc(Cl)cc1Cl	0	-36	21	5.1*	0	3
CN(C)CCN1C(=O)C(CC(=O)Nc2cccc([N+](=O)[O-])c2)SC1=Nc1ccccc1 (stereo not drawn)	0	-13	6	5.2*	1	17
COc1ccc(C2(C#N)CCOCC2)cc1OC	0	-6	-9	0	/	/
C=C(C)Cn1c(SCC)nc2sc3c(c2c1=O)CCC3	0	-6	18	-1	/	/
O=c1oc(/C=C/c2ccc(Br)cc2)nc2ccc(Br)cc12	0	-2	10	-2	/	/
CCOc1ccc2cc(S(=O)(=O)NCc3ccccc3)ccc2c1	0	8	7	5.2*	0	6
SMILES	FBW7 activator	TEAD-YAP block	MITF primary	GPR151 activ	GPR151 conf act	GPR119 counter
O=C(NCc1ccc2c(c1)OCO2)c1cc(S(=O)(=O)N2CCOCC2)ccc1Sc1ccc(Br)cc1	0	3	-1	1	/	/
O=[N+]([O-])c1ccc(/C=N/NC2=Nc3cccc4cccc2c34)cc1	0	-27	4	6.3*	0	3
Cc1ccnc(-n2cccc2CN2CCc3c(nc(N4CCCC4)[nH]c3=O)C2)c1	0	7	5	5.0*	0	6
O=c1c2ccccc2nc(SCc2c(F)cccc2Cl)n1C1CC1	0	-6	-12	5.1*	0	8
Cc1ccc(C(=O)c2nocc2C(=O)c2cccs2)cc1	0	2	1	6.1*	0	-8
COc1cccc(CN2CCN(C(=O)CCC3(C)CCC(=O)N3)CC2=O)c1 (stereo not drawn)	0	0	-4	7.8*	0	19
c1ccc(-c2nc(-c3ccncc3)cc(N3CCCCC3)n2)cc1	0	8	3	-1	/	/
COc1ccc(OC)c(-c2cc(C(=O)N/N=C/c3c(C)nn(-c4ccccc4)c3C)[nH]n2)c1	0	1	17	5.2*	0	-5
O=C(N/N=C/c1ccc(O)cc1)c1cc[n+]([O-])cc1	0	5	-1	0	/	/
CCOc1ccccc1/C=C(\C#N)C(=O)Nc1ccc(C(=O)O)cc1	0	3	11	-2	/	/
O=c1[nH]c(CN2CCOCC2)nc2scc(-c3cccs3)c12	0	-4	-12	0	/	/
COCCCNCCOCCOc1ccc(C)cc1[N+](=O)[O-]	0	6	30	0	/	/
COc1ccc(-c2noc(CC(=O)Nc3cccc(Cl)c3)n2)cc1	0	9	-4	-1	/	/
COc1ccc(C(=O)Nn2c(-c3ccncc3)nc3ccccc3c2=O)c(OC)c1	0	6	5	0	/	/
CCOc1ccc(/C=C(/C#N)C(=O)Nc2ccc(O)cc2)cc1OC	0	-3	-5	0	/	/
C#CCSc1nsc(NC(=O)Nc2cccc(F)c2)n1	0	36*	1	7.1*	1	-1
Cc1cnc(Cl)nc1NCCc1ccc(O)cc1	0	0	-2	1	/	/
Brc1ccc2nc(-c3c[nH]c4ccccc34)cn2c1	0	-29	2	7.1*	0	-8
CCCOc1ccc(C(=O)Nc2sc3c(c2C(=O)OCC)CCCC3)cc1	1	-2	9	7.4*	0	8
CC(=O)NN1C(=O)/C(=C/c2cccc(O)c2)SC1=S	0	7	12	6.3*	0	16
O=C(CCCCCn1c(=S)[nH]c2cc3c(cc2c1=O)OCO3)NCc1cccnc1	0	-5	0	5.9*	2	6
CCCn1c2ccccc2c2nnc(SCC(N)=O)nc21	0	-9	3	1	/	/
O=C(CCN1C(=O)C2CCCCC2C1=O)NNc1c(F)c(F)cc(F)c1F (stereo not drawn)	0	6	-10	5.4*	0	1
N[C@H](CCc1ccccc1)c1nc2ccc(-c3cn[nH]c3)cc2c(=O)[nH]1	-1	-4	17	1	/	/
